Measurements as given in PubChem BioAssay (EPA / NIEHS).
Inconclusive results are not listed. More than one record can exist for a structure, and the calls need not agree. Activity calls are given as the source filed them. Rule for the calls, unless noted: active = hit-call score of the fitted dose curve at least 0.9, where 1 is the maximum; inactive = score below 0.9.

Columns and labels:
[1] = read-out: Interleukin-8 (IL8), CXCL8 (gene 3576); test: BSK_3C_IL8: BioMAP Diversity Plus: 3C Assay for Interleukin-8 (IL8) Biomarker Activity (AID 2283020); conditions: primary human endothelial cells (HUVEC); actives raise or lower the signal
In short: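 Primary human umbilical vein endothelial cells (3C system) were exposed to test chemical for 24 h, then IL-8 was quantified by ELISA. Responses were fitted bidirectionally against DMSO vehicle as baseline.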

[2] = read-out: Monokine induced gamma interferon (MIG), CXCL9 (gene 4283); test: BSK_3C_MIG: BioMAP Diversity Plus: 3C Assay for Monokine induced gamma interferon (MIG) Biomarker Activity (AID 2283021); conditions: primary human endothelial cells (HUVEC); actives raise or lower the signal
In short: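 Primary human umbilical vein endothelial cells in the 3C system were exposed to chemical for 24 h, after which MIG was quantified by ELISA. Activity was fitted bidirectionally against DMSO as negative control and baseline.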

[3] = biological target: human Vitamin D Receptor (VDR), VDR (gene 7421) (UniProt P11473); test: ATG_VDR_TRANS: Attagene TRANS-FACTORIAL HepG2 Assay for human Vitamin D Receptor (VDR) (AID 2283022; active = hit-call score of the fitted dose curve at least 0.9, where 1 is the maximum)
In short: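 Multiplexed TRANS reporter in HepG2; 24 h treatment; reporter mRNA by RT-PCR plus capillary electrophoresis; upregulation scored relative to DMSO.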

[4] = BSK_3C_SRB: Viability Assessment in the BioMAP Diversity Plus: 3C Assay (AID 2283023); conditions: primary human endothelial cells (HUVEC);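 note: cells read 24 h after compound dosing; fitted both ways against DMSO so a hit may be signal rise or drop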
In short: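 Overt cytotoxicity is gauged in parallel confluent HUVEC cultures by SRB total-protein staining at the time of biomarker measurement, 24 h after dosing. Gain or loss of signal is fitted versus DMSO.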

[5] = BSK_3C_Vis: BioMAP Diversity Plus: 3C Assay for Morphology Visualization (AID 2283025); conditions: primary human endothelial cells (HUVEC);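 note: fitted both ways so gain or loss versus DMSO counts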
In short: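 Human umbilical vein endothelial cells in the 3C system were imaged by light microscopy 24 h after chemical dosing to record cell morphology. Activity was fitted bidirectionally against DMSO as negative control and baseline; the endpoint serves as a background control.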

[6] = BSK_4H_SRB: Viability Assessment in the BioMAP Diversity Plus: 4H Assay (AID 2283027); conditions: primary human endothelial cells (HUVEC);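 note: cells exposed to compound for 24 h before staining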;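 for AC50: curves fitted both ways versus DMSO so AC50 may be loss or gain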
In short: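 Absorbance at 560 nm of SRB-stained total protein served as the viability read-out in confluent primary human umbilical vein endothelium 24 h after chemical treatment. Curves were fitted bidirectionally against DMSO as negative control.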

[7] = BSK_BE3C_SRB: Viability Assessment in the BioMAP Diversity Plus: BE3C Assay (AID 2283028); conditions: primary human bronchial epithelial cells;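 for AC50: fitted both ways so AC50 may mark signal gain or loss versus DMSO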
In short: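 SRB total-protein staining (0.1%, after TCA fixation) of chemically dosed human bronchial epithelial primary cells at 24 h; DMSO serves as the negative control for bidirectional curve fitting.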

[8] = read-out: Thrombomodulin, THBD (gene 7056); test: BSK_3C_Thrombomodulin: BioMAP Diversity Plus: 3C Assay for Thrombomodulin Biomarker Activity (AID 2283029); conditions: primary human endothelial cells (HUVEC); actives raise or lower the signal
In short: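 Primary human umbilical vein endothelial cells (3C system) were exposed to chemical for 24 h, then thrombomodulin levels were measured by ELISA. Activity was fitted bidirectionally against the DMSO negative control as baseline.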

[9] = read-out: Urokinase-type plasminogen activator receptor (uPAR), PLAUR (gene 5329); test: BSK_4H_uPAR: BioMAP Diversity Plus: 4H Assay for Urokinase-type plasminogen activator receptor (uPAR) Biomarker Activity (AID 2283030); conditions: primary human endothelial cells (HUVEC); actives raise or lower the signal
In short: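 Endpoint derived via bidirectional curve fitting against DMSO baseline; readout was ELISA detection of uPAR on umbilical vein endothelial cells at 24 h post-treatment, with SRB-stained parallel cultures assessing cytotoxicity.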

[10] = read-out: Human Leukocyte Antigen - DR isotype (HLADR), HLA-DRA (gene 3122); test: BSK_BE3C_HLADR: BioMAP Diversity Plus: BE3C Assay for Human Leukocyte Antigen - DR isotype (HLADR) Biomarker Activity (AID 2283032); conditions: primary human bronchial epithelial cells; actives raise or lower the signal
In short: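 Human primary bronchial epithelial cells in the BE3C system were exposed to chemicals for 24 h, after which HLA-DR levels were quantified by ELISA. Activity was fitted bidirectionally, gain or loss of signal, against DMSO as negative control and baseline.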

[11] = read-out: Vascular cell adhesion molecule 1 (VCAM1), VCAM1 (gene 7412); test: BSK_4H_VCAM1: BioMAP Diversity Plus: 4H Assay for Vascular cell adhesion molecule 1 (VCAM1) Biomarker Activity (AID 2283033); conditions: primary human endothelial cells (HUVEC); actives raise or lower the signal
In short: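 Primary human umbilical vein endothelial cells were exposed to chemicals for 24 h, after which VCAM-1 was quantified by ELISA. Responses were fitted bidirectionally against DMSO as negative control and activity baseline.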

[12] = read-out: Interferon-gamma inducible Protein 10 (IP10), CXCL10 (gene 3627); test: BSK_BE3C_IP10: BioMAP Diversity Plus: BE3C Assay for Interferon-gamma inducible Protein 10 (IP10) Biomarker Activity (AID 2283034); conditions: primary human bronchial epithelial cells; actives raise or lower the signal
In short: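 Human primary bronchial epithelial cells were exposed to chemicals for 24 hours, after which IP-10 levels were measured by ELISA. Data were fitted bidirectionally against DMSO, which served as the negative control and activity baseline.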

[13] = read-out: Monokine induced gamma interferon (MIG), CXCL9 (gene 4283); test: BSK_BE3C_MIG: BioMAP Diversity Plus: BE3C Assay for Monokine induced gamma interferon (MIG) Biomarker Activity (AID 2283035); conditions: primary human bronchial epithelial cells; actives raise or lower the signal
In short: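 MIG level was determined by ELISA after 24 h chemical treatment of primary human bronchial epithelial cells. Values were fitted bidirectionally with DMSO as the negative control and activity baseline.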

[14] = read-out: Transforming growth factor beta 1 (TGFb1), TGFB1 (gene 7040); test: BSK_BE3C_TGFb1: BioMAP Diversity Plus: BE3C Assay for Transforming growth factor beta 1 (TGFb1) Biomarker Activity (AID 2283036); conditions: primary human bronchial epithelial cells; actives raise or lower the signal
In short: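 Human primary bronchial epithelial cells (BE3C system) were dosed with chemical and TGF-b1 levels measured by ELISA at 24 h. Activity was fitted bidirectionally relative to DMSO negative control as baseline.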

[15] = read-out: Plasminogen activator inhibitor-1 (PAI1), SERPINE1 (gene 5054); test: BSK_BE3C_PAI1: BioMAP Diversity Plus: BE3C Assay for Plasminogen activator inhibitor-1 (PAI1) Biomarker Activity (AID 2283037); conditions: primary human bronchial epithelial cells; actives raise or lower the signal
In short: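 Human primary bronchial epithelial cells were exposed to chemical for 24 h, then PAI-1 was quantified by ELISA. Activity was fitted bidirectionally relative to the DMSO negative control baseline.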

[16] = read-out: urokinase plasminogen activator (uPA), PLAU (gene 5328); test: BSK_BE3C_uPA: BioMAP Diversity Plus: BE3C Assay for urokinase plasminogen activator (uPA) Biomarker Activity (AID 2283038); conditions: primary human bronchial epithelial cells; actives raise or lower the signal
In short: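 Using confluent primary human lung bronchial epithelial cultures, we dosed chemicals, waited 24 h, then ran a uPA ELISA, fitting bidirectionally against DMSO.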

[17] = read-out: Urokinase-type plasminogen activator receptor (uPAR), PLAUR (gene 5329); test: BSK_BE3C_uPAR: BioMAP Diversity Plus: BE3C Assay for Urokinase-type plasminogen activator receptor (uPAR) Biomarker Activity (AID 2283039); conditions: primary human bronchial epithelial cells; actives raise or lower the signal
In short: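 Primary human bronchial epithelial cells were dosed with chemical and harvested 24 h later; uPAR was quantified by ELISA. Activity was fitted bidirectionally against DMSO as negative control and baseline.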

[18] = read-out: Matrix Metallopeptidase 1 (MMP1), MMP1 (gene 4312); test: BSK_BE3C_MMP1: BioMAP Diversity Plus: BE3C Assay for Matrix Metallopeptidase 1 (MMP1) Biomarker Activity (AID 2283024); conditions: primary human bronchial epithelial cells; actives raise or lower the signal
In short: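 Primary human bronchial epithelial cells were dosed with test chemicals, and MMP1 levels were measured by ELISA 24 h later. Data were fitted bidirectionally against DMSO as the negative control and activity baseline.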

[19] = read-out: Pselectin, SELP (gene 6403); test: BSK_4H_Pselectin: BioMAP Diversity Plus: 4H Assay for Pselectin Biomarker Activity (AID 2283026); conditions: primary human endothelial cells (HUVEC); actives raise or lower the signal
In short: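 Primary human umbilical vein endothelial cells were exposed to test chemical for 24 h, then cell-surface P-selectin was quantified by ELISA. Activity was fitted bidirectionally against DMSO as negative control and baseline.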

[20] = read-out: Vascular endothelial growth factor receptor 2 (Homo sapiens) (UniProt P35968); test: BSK_4H_VEGFRII: BioMAP Diversity Plus: 4H Assay for Vascular endothelial growth factor receptor 2 (VEGFR2) Biomarker Activity (AID 2283031); conditions: primary human endothelial cells (HUVEC); actives raise or lower the signal;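 for AC50: cell-surface VEGFR2 protein level quantified by ELISA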
In short: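 In this multiplexed HUVEC system, biomarker ELISA was performed after 24 h chemical exposure. Parallel SRB staining (TCA fixation, 560 nm) tracked cytotoxicity; DMSO served as baseline.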

Measured: AC50

Chain of human Vitamin D Receptor (VDR), VDR (gene 7421) (P11473 whole entry, looked up): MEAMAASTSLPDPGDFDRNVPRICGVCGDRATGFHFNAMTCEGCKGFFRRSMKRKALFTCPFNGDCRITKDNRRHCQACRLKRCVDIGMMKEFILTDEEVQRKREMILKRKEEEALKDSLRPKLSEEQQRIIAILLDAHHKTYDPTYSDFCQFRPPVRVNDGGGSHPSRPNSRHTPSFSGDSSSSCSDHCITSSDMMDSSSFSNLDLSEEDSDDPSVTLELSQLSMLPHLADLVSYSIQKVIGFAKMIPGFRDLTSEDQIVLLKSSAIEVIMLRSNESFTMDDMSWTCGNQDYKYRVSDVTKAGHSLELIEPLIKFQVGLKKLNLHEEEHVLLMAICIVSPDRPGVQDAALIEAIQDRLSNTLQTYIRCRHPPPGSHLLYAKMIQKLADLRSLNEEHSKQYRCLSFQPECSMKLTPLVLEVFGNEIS

CCCCC(CC)COP(=O)(Oc1ccccc1)Oc1ccccc1 (configuration not stated)
inactive: [2] | [3] | [7] | [13] | [14] | [15] | [16] | [17]
active: [1] 6.65 µM | [4] 9.7 µM | [5] 10.1 µM | [6] 20 µM | [8] 3.97 µM | [9] 20 µM | [10] 20 µM | [11] 20 µM | [12] 20 µM

O=S(=O)(F)C(F)(F)C(F)(F)C(F)(F)C(F)(F)C(F)(F)C(F)(F)C(F)(F)C(F)(F)F
not listed: [5] | [14]
inactive: all other assays above

O=C(O)C(F)(F)OC(F)(F)C(F)(F)OC(F)(F)F
inactive: [1] | [2] | [3] | [4] | [18] | [19] | [6] | [7] | [8] | [9] | [20] | [10] | [11] | [12] | [13] | [15] | [16] | [17]
active: [16] 1.42 µM

Cc1cccc(N)c1
not listed: [18] | [19] | [20]
inactive: all other assays above

O=C(O)C=CC(F)(C(F)(F)F)C(F)(F)F
not listed: [5] | [14] | [18]
inactive: all other assays above

Nc1cc2c3c(c1)C(c1ccccc1)=N[C@@H](NC(=O)c1cccnc1)C(=O)N3CC2
not listed: [2] | [18] | [19] | [20]
inactive: all other assays above

ClC1=C(Cl)C2(Cl)C3C(Cl)C(Cl)CC3C1(Cl)C2(Cl)Cl (configuration not stated)
active: [1] 35.6 µM | [4] 29.8 µM | [18] 14.4 µM | [5] 37.3 µM | [6] 29.6 µM | [9] 38 µM | [10] 15.2 µM | [11] 27.3 µM | [12] 34.9 µM | [13] 30.6 µM | [14] 9.17 µM | [15] 36.1 µM
inactive: [3] | [7] | [8] | [16] | [17]

CCC(C)(C)c1ccc(O)cc1
not listed: [3] | [18] | [20]
inactive: all other assays above

CCCCC(CC)COC(=O)c1c(Br)c(Br)c(Br)c(Br)c1C(=O)OCC(CC)CCCC (configuration not stated)
not listed: [2] | [18]
inactive: all other assays above

O=[N+]([O-])c1ccc(Cl)c(Cl)c1
not listed: [3] | [17] | [18] | [20]
inactive: all other assays above

CC(Cc1ccc(OCC(=O)O)cc1)NCC(O)c1csc(C(F)(F)F)n1 (configuration not stated)
not listed: [3] | [18] | [19] | [20]
inactive: all other assays above

N#Cc1c(-c2ccc(Cl)cc2)[nH]c(C(F)(F)F)c1Br
active: [1] 0.0221 µM | [4] 1.61 µM | [5] 7.8 µM | [6] 0.0374 µM | [8] 5.07 µM | [9] 0.13 µM | [20] 0.016 µM | [10] 4.08 µM | [11] 1.69 µM | [12] 4.45 µM | [13] 25.4 µM | [14] 0.0307 µM | [17] 0.656 µM
inactive: [3] | [18] | [7] | [15] | [16]

ClC(Cl)=C(c1ccc(Cl)cc1)c1ccccc1Cl
inactive: [3] | [18] | [8] | [14]
active: [1] 11.8 µM | [4] 7.99 µM | [5] 14.4 µM | [6] 12.6 µM | [7] 10.5 µM | [9] 11.7 µM | [20] 5.35 µM | [10] 20 µM | [11] 11.8 µM | [12] 10.7 µM | [13] 26.4 µM | [15] 10.3 µM | [16] 20 µM | [17] 8.34 µM

FC(F)(F)C(F)(C(F)(F)F)C(F)(F)C(F)(F)CC1CO1 (configuration not stated)
active: [18] 2.33 µM
inactive: [1] | [3] | [4] | [18] | [6] | [7] | [8] | [9] | [20] | [10] | [11] | [12] | [13] | [15] | [16] | [17]

CCOS(=O)(=O)OCC
not listed: [3] | [18] | [19] | [20]
inactive: all other assays above
